CHO-K1 Ca PAM – nonselective calcium activators in parental CHO-K1 cells, primary screen, counter-screen for M1 PAM project, cell-based, Fluo-8 calcium fluorescence, full deck, 1536-well; ATP EC20; 0% at ATP EC20, 100% at ATP max; activation, % at 3 µM; hit rate 0.02% among 360,000; AID 602247, 2012;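 active means activation above the run cutoff, the mean activation of all test compounds plus 3 SD, cut at about 40% in these data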;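 further: peak over basal fluorescence ratio in a 140 s read after ATP addition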
CHRM1 antagonist – human M1 muscarinic receptor antagonists, primary screen, CHO-K1 cells, Fluo-8 calcium fluorescence, 1536-well. hit rate 1.3% among 360,000. AID 588852, 2011. inhibition, % at 3 µM. CHO-K1 hM1, ACh EC80 antagonist;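 active means percent inhibition above its own plate's cutoff, namely the mean of that plate's compound wells plus 3 SD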;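 further: peak over basal fluorescence ratio during 140 s after agonist addition; 0% = ACh EC80 plus DMSO and 100% = DMSO alone without agonist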
Target sequence (P11229 whole entry, looked up): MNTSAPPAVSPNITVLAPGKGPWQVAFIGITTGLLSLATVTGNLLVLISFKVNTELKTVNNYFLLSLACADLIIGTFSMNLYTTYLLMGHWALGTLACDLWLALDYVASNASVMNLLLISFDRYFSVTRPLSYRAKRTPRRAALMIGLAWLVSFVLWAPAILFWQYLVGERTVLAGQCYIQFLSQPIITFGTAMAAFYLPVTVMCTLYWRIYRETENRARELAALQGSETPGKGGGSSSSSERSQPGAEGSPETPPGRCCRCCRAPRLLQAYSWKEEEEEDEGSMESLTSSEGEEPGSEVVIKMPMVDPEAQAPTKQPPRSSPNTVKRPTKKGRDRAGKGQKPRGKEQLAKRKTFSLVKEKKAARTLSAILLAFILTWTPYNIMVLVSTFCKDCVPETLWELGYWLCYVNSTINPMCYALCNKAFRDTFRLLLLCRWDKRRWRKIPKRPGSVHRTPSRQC
CHO-K1 Ca antag – nonselective inhibitor or artifact in parental CHO-K1 cells | ATP-induced calcium, Fluo-8 fluorescence | inhibition, % at 3 µM | hit rate 0.6% among 360,000 | AID 602250;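 active means inhibition above a per-plate cutoff, the plate's mean sample inhibition plus 3 SD, cut at about 24% in these data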;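 further: 0% = DMSO plus EC80 ATP and 100% = DMSO alone without ATP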
CHO-K1 Ca ag – counter-screen for M1 agonists: effect in parental CHO-K1 cells | hit rate 0.48% among 360,000 | Fluo-8 calcium fluorescence; scaled to maximal ATP response, vehicle zero | activation, % at 3 µM; in the data active means activation above about 15%;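 further: untransfected CHO-K1 host cells lacking M1 receptor as counterscreen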
CHRM1 agonist – human M1 muscarinic receptor agonists, primary screen, Fluo-8 calcium fluorescence, CHO-K1 cells, HTS; activation, % at 3 µM; CHO-K1 hM1, agonist mode; 0% DMSO, 100% acetylcholine EC100; AID 588814, 2011; hit rate 0.33% among 360,000; Muscarinic acetylcholine receptor M1 (Homo sapiens), P11229;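 active means activation above the run's mean compound activation plus 3 SD, cut at about 16% in these data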;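 further: peak over basal fluorescence ratio within a 140 s kinetic read after compound addition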
CHRM1 PAM – human M1 muscarinic receptor positive allosteric modulators, primary screen, CHO-K1 cells, Fluo-8 calcium fluorescence, 1536-well; activation, % at 3 µM; hit rate 0.088% among 360,000; AID 588819, 2011; CHO-K1 hM1, ACh EC20; 0% = ACh EC20, 100% = maximal ACh; Muscarinic acetylcholine receptor M1 (Homo sapiens), P11229; in the data active means activation above about 19%, passing the limit was not always enough
The depositor's hits bear a star. In the library only some 2.4% were active in any assay of this set; here they are far more common.

`COc1ccccc1NC(=O)CN(c1ccccc1)S(=O)(=O)c1ccccc1` gave CHO-K1 Ca PAM 11, CHRM1 antagonist -2, CHO-K1 Ca antag -9, CHO-K1 Ca ag 1, CHRM1 agonist -1 and CHRM1 PAM 5.
Screening CCN(CC)CCOC(=O)C1(c2ccc(OC)c(OC)c2)CCCC1 returned CHO-K1 Ca PAM 18, CHRM1 antagonist 77*, CHO-K1 Ca antag -16, CHO-K1 Ca ag 0, CHRM1 agonist -8 and CHRM1 PAM -21.
`Cc1cccc(C)c1N1CCN(C(c2cc3ccccc3o2)c2nnnn2C(C)(C)C)CC1` (stereo not given) gave CHO-K1 Ca PAM 18, CHO-K1 Ca antag 4 and CHO-K1 Ca ag 2.
`Cc1cc(NCCCCCCCNc2cc(C)nc3cc([N+](=O)[O-])ccc23)c2ccc([N+](=O)[O-])cc2n1` gave CHO-K1 Ca PAM 0, CHRM1 antagonist 34*, CHO-K1 Ca antag -7, CHO-K1 Ca ag 0, CHRM1 agonist -8 and CHRM1 PAM -28.
Screening Cc1cccc(N(Cc2ccccc2)C(=O)c2cc(S(=O)(=O)N3CCOCC3)ccc2Cl)c1 returned CHO-K1 Ca PAM -4, CHRM1 antagonist -13, CHO-K1 Ca antag -3, CHO-K1 Ca ag -1, CHRM1 agonist 0 and CHRM1 PAM 6.
For CC(C)(C)OC(=O)NCCCC[C@@H](C(=O)NCCCCCCCCCCC(=O)N1CCN(C(=O)OC(C)(C)C)CC1)n1cc(CCO)nn1 the results were CHO-K1 Ca PAM 11, CHRM1 antagonist -4, CHO-K1 Ca antag -2, CHO-K1 Ca ag 1, CHRM1 agonist -6 and CHRM1 PAM -10.
For CN(C)c1ccc(/C=N/NC(=O)C(=O)/C=C2\NC3(CCCC3)Cc3ccccc32)cc1 the results were CHO-K1 Ca PAM 13, CHRM1 antagonist -11, CHO-K1 Ca antag 7, CHO-K1 Ca ag 0, CHRM1 agonist 11 and CHRM1 PAM 26*.
O=C(OCc1ccccc1)N1Cc2ccnnc2CC1c1ccccc1Br (stereo not given) was read as CHO-K1 Ca PAM 0, CHRM1 antagonist 9, CHO-K1 Ca antag 32*, CHO-K1 Ca ag 0, CHRM1 agonist -5 and CHRM1 PAM -1.
Screening CCc1nc2ccc(C(=O)NCCNC(C)=O)cn2c1N(C)CCCc1ccccc1 returned CHO-K1 Ca PAM 14, CHRM1 antagonist 12, CHO-K1 Ca antag -16, CHO-K1 Ca ag 3, CHRM1 agonist -6 and CHRM1 PAM -21.
C/C(=N\n1c(C)nc2ccccc2c1=O)c1ccc(C)o1 was read as CHO-K1 Ca PAM -1, CHRM1 antagonist -10, CHO-K1 Ca antag -6, CHO-K1 Ca ag 0, CHRM1 agonist -1 and CHRM1 PAM 28*.
Screening COc1ccc(C(=O)CSc2nc3nn(-c4ccccc4)c(=O)c-3c3n2CCCCC3)c(OC)c1 returned CHO-K1 Ca PAM 15, CHRM1 antagonist 0, CHO-K1 Ca antag -9, CHO-K1 Ca ag 0, CHRM1 agonist -5 and CHRM1 PAM 6.
Screening Cc1cccc(C2(c3cccc(C)c3)CC2C(=O)Nc2ccc([N+](=O)[O-])cc2O)c1 (stereo not given) returned CHO-K1 Ca PAM -11, CHRM1 antagonist 25, CHO-K1 Ca antag 26*, CHO-K1 Ca ag 6, CHRM1 agonist -3 and CHRM1 PAM -15.
`O=C(CSc1cc(Cl)ccc1Cl)NCC(=O)Nc1ccc(F)c(F)c1F` gave CHO-K1 Ca PAM 9, CHRM1 antagonist -5, CHO-K1 Ca antag 6, CHO-K1 Ca ag 15*, CHRM1 agonist 0 and CHRM1 PAM 4.
CCOC(=O)c1cc(C(=O)OCC)c(=O)[nH]c1N1CCCC1 was read as CHO-K1 Ca PAM 22, CHRM1 antagonist -4, CHO-K1 Ca antag -9, CHO-K1 Ca ag 2, CHRM1 agonist -5 and CHRM1 PAM 13.
For CCc1cc(=O)oc2cc(C)cc(OC(C)C(=O)NC3CCN(Cc4ccccc4)CC3)c12 (stereo not given) the results were CHO-K1 Ca PAM -5, CHRM1 antagonist 12, CHO-K1 Ca antag -12, CHO-K1 Ca ag 0, CHRM1 agonist 23* and CHRM1 PAM -7.
For C/C(=N\Nc1ccc(F)cc1F)c1ccc(Br)s1 the results were CHO-K1 Ca PAM 12, CHRM1 antagonist -4, CHO-K1 Ca antag -21, CHO-K1 Ca ag 1, CHRM1 agonist -4 and CHRM1 PAM -1.
Screening COc1ccc2c(c1)C(C)(CCN)C(=O)N2C (stereo not given) returned CHO-K1 Ca PAM 10, CHRM1 antagonist -2, CHO-K1 Ca antag -17, CHO-K1 Ca ag 1, CHRM1 agonist -4 and CHRM1 PAM -1.
`Nc1nc2c(s1)CCc1ccccc1-2` gave CHO-K1 Ca PAM -12, CHRM1 antagonist -4, CHO-K1 Ca antag 12, CHO-K1 Ca ag -1, CHRM1 agonist -7 and CHRM1 PAM 2.
c1cnc2ncc3sccc3c2c1 was read as CHO-K1 Ca PAM 22, CHRM1 antagonist -3, CHO-K1 Ca antag -4, CHO-K1 Ca ag 19*, CHRM1 agonist -7 and CHRM1 PAM 8.
`CCOC(=O)C1(Cc2cccc(OC)c2)CCN(C/C=C/c2ccc(OC)cc2)CC1` gave CHO-K1 Ca PAM -13, CHRM1 antagonist 33*, CHO-K1 Ca antag 20, CHO-K1 Ca ag 4, CHRM1 agonist -13 and CHRM1 PAM -30.
Screening Cc1ccc(C)c(NC(=S)N2C3CCCC2CC(NC(=O)C2CC2)C3)c1 (stereo not given) returned CHO-K1 Ca PAM -6, CHRM1 antagonist 38*, CHO-K1 Ca antag 8, CHO-K1 Ca ag 0, CHRM1 agonist -12 and CHRM1 PAM -18.
`COc1cc(C2C(C#N)=C(N)Oc3c2oc(CO)cc3=O)ccc1OC(C)C` (stereo not given) gave CHO-K1 Ca PAM 14, CHRM1 antagonist -8, CHO-K1 Ca antag -9, CHO-K1 Ca ag 1, CHRM1 agonist -4 and CHRM1 PAM 11.
Screening O=Nc1c(O)n(Cc2cccc(Cl)c2)c2ccccc12 returned CHO-K1 Ca PAM -8, CHRM1 antagonist -17, CHO-K1 Ca antag 5, CHO-K1 Ca ag 0, CHRM1 agonist 20* and CHRM1 PAM 26*.
O=C(Nc1ccn(CCCN2CCN(c3ncccn3)CC2)c(=O)n1)OCc1ccccc1 was read as CHO-K1 Ca PAM 3, CHRM1 antagonist 22*, CHO-K1 Ca antag 3, CHO-K1 Ca ag 0, CHRM1 agonist -12 and CHRM1 PAM -19.

High-throughput results as filed in PubChem BioAssay.
